# High-throughput results: PubChem BioAssay, several laboratories
# An excerpt weighted towards active compounds, which were near 27% of everything screened.
# EphB4 antag: antagonists of human EphB4-ephrin-B2 interaction; P54760; EphB4 LBD / TNYL-RAW-Alexa532 peptide, fluorescence polarization; inhibition, % at 7 µM; 0.15% of 97,000 active; AID 720;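 active = inhibition above the screen-wide mean inhibition plus 3 SD, cut at about 15% in these data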
# CYP2C9 act: activators of human CYP2C9; P11712; recombinant CYP2C9, luciferin-H conversion, luminescence; active compounds read high; factor 1 = untreated enzyme, 0 = blocked; activation factor at 5 µM; 1.4% of 96,000 active; AID 1024;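 active = activation factor of 2 or more for CYP2C9 at a 5 µM dose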
# CYP2C19 activ: increases human CYP2C19 enzyme activity | recombinant CYP2C19, luciferin-H EGE luminescence; active compounds read high; 0 = fully inhibited enzyme, 1 = untreated enzyme | activation factor at 5 µM | 96,000 tested, under 10 active | AID 1025;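 active = activation factor of at least 2 at 5 µM in the primary screen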
# Target sequence (P33261 whole entry, looked up): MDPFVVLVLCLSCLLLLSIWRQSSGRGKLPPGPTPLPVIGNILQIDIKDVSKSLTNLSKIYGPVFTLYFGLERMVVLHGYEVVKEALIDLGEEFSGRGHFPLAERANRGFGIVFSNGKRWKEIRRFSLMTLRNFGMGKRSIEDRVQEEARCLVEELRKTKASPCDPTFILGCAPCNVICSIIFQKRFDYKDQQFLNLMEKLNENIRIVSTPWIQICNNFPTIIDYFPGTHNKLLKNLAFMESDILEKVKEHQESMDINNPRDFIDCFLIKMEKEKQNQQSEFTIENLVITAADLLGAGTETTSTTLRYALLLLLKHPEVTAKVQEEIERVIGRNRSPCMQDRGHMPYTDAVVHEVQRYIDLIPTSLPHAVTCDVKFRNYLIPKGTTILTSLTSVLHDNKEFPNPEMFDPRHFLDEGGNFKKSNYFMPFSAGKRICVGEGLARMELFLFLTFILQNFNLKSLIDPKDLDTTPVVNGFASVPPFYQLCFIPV
# CYP2C9 inhib: human CYP2C9 inhibition; P11712; 20% of 96,000 active; CYP2C9 Supersomes, luciferin-H conversion, luminescence; inhibition, % at 5 µM;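 active = blocking of liver enzyme CYP2C9 beyond about 50% at 5 µM, limit read from the data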
# CYP2C19 inhib: blocks human cytochrome P450 2C19; P33261; CYP2C19 Supersomes, luciferin-H EGE luminescence, 30 min; inhibition, % at 5 µM; 21% of 96,000 active; AID 778;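 active = CYP2C19 inhibition above a set limit at 5 µM in the primary screen, cut at about 50% in these data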
# Numbers stand for hits; n = inactive; x = no result shown.
SMILES,EphB4 antag,CYP2C9 act,CYP2C19 activ,CYP2C9 inhib,CYP2C19 inhib
Cc1cc(C)c(S(=O)(=O)Nc2ccc(O)cc2)c(C)c1,n,n,n,n,71.2
COc1ccc(OC)c(S(=O)(=O)N2c3ccccc3CC2C)c1 (stereo not given),n,n,n,79,75
O=Nc1c(O)n(Cc2ccc(Cl)cc2)c2ccccc12,n,n,n,90,84
CCN(CC)S(=O)(=O)c1cccc(C(=O)Nc2nncs2)c1,x,n,n,n,n
CN1CCN(C(=O)CN(c2cc(C(F)(F)F)ccc2Cl)S(C)(=O)=O)CC1,n,n,n,n,n
Cc1ccc(S(=O)(=O)NCC23C=CC(O2)C2C(=O)N(c4ccccc4)C(=O)C23)cc1 (stereo not given),n,n,n,n,n
Oc1ccc2ccccc2c1CN1CCN(c2ccccc2)CC1,n,n,n,n,n
COc1cc(NC(=O)CN(c2ccc(C)cc2)S(=O)(=O)c2c(C)n[nH]c2C)cc(OC)c1,n,n,n,84,82
CCc1cc2c(NCC3CCCO3)ncnc2s1 (stereo not given),n,n,n,n,n
CC1CC(C)CN(C(=O)CSc2nnc(-c3ccc(Cl)cc3)o2)C1 (stereo not given),n,n,n,n,81
COC(=O)C1=C(C)NC2=C(C(=O)CCC2)C1c1ccsc1 (stereo not given),n,n,n,n,n
O=C(NCc1cccs1)c1ccncc1,n,n,n,n,n
CC(=O)Nc1ccc(S(=O)(=O)N(Cc2ccccc2)C(C)C)cc1,n,n,n,67,52
Cc1nn(-c2ccccc2)c(C)c1/C=N/NC(=O)c1cc(C(C)(C)C)[nH]n1,n,n,n,57.6,n
COc1ccc(-c2n[nH]c(C)c2-c2ccc(Cl)cc2)c(O)c1,n,n,n,n,63
Clc1cccc(/C=N/Nc2nc(Cl)nc3ccccc23)c1,n,n,n,n,n
Cc1ccc(NC2=Nc3ccccc3CC2)cc1,n,n,n,n,83.7
CCOc1ccc2ccccc2c1C(=O)N1CCN(c2ccccc2)CC1,n,n,n,88,93
COc1cc(C(=O)N2CCN(c3cccc(C)c3C)CC2)cc(OC)c1OC,n,x,x,x,x
CCOC(=O)C1=C(Cn2cnc3ccccc32)NC(=O)NC1c1ccc(Cl)cc1 (stereo not given),n,n,n,n,n
O=C(NCc1ccco1)c1ccccc1-c1ccccc1,n,n,n,n,n
Cc1nc2ccccc2c(=O)n1NC(=O)Cc1ccc(Br)cc1,n,n,n,85,n
O=C(c1ccccc1)c1cccn1CC(=O)N1CCCCCC1,n,n,n,n,n
COc1ccccc1OCc1nc2c3c(-c4ccccc4)c(-c4ccccc4)oc3ncn2n1,n,x,x,x,x
CC(C)COP(=O)(c1ccc(N(C)C)cc1)C(O)c1ccccn1 (stereo not given),n,n,n,n,67
SMILES,EphB4 antag,CYP2C9 act,CYP2C19 activ,CYP2C9 inhib,CYP2C19 inhib
Cc1occc1C(=O)Nc1c(F)cc(F)cc1Br,n,n,n,n,n
Cc1cc(-n2c(C)cc(C(=O)CSc3ccc4c(c3)OCCO4)c2C)no1,n,n,n,n,89
N#Cc1nc(COc2ccccc2)oc1N1CCC(Cc2ccccc2)CC1,n,n,n,87,55
O=C(Cn1nc(C(F)(F)F)c2c1CCCC2)Nc1ccc2c(c1)OCO2,n,n,n,53,87
O=C1c2ccccc2C(=O)N1CCCCSc1nnnn1-c1ccccc1,n,n,n,51.2,n
COc1ccccc1CNC(=O)C(NS(=O)(=O)c1ccc2c(c1)oc(=O)n2C)C(C)C (stereo not given),n,n,n,n,n
C=CCn1c(NC(C)c2cc(Cl)ccc2O)nc2ccccc21 (stereo not given),n,n,n,n,68
O=C(CN1C(=O)c2cccc3cccc1c23)NCc1cccnc1,n,n,n,n,82.7
CCOC(=O)c1c(C)[nH]c(C)c1C(=O)COC(=O)c1ccc(Cl)c(S(=O)(=O)NCc2ccccc2)c1,n,n,n,80,82
COc1ccc(OC)c(S(=O)(=O)n2cnc3cc(C)c(C)cc32)c1,n,n,n,86.8,97.5
Cc1nc(-c2ccccn2)sc1C(=O)Nc1ccc(F)cc1,n,2.1,n,n,n
COc1ccc(S(=O)(=O)N(C)CC(=O)Nc2cccc(C(C)=O)c2)cc1C,n,n,n,n,n
O=S(=O)(Nc1nc2ccccc2[nH]1)c1ccc(Cl)cc1,n,n,n,n,58
Cc1nn(Cc2c(F)c(F)c(F)c(F)c2F)c(C)c1NC(=O)c1c([N+](=O)[O-])c(C)nn1C,n,n,n,n,n
O=C(Nc1ccncc1)C1CC1c1ccccc1 (stereo not given),n,n,n,84,97
O=C(OCC#CCSc1nc2ccccc2o1)c1cc2ccccc2o1,n,x,x,x,x
COc1ccccc1NC(=O)C1CCCN(c2nc(C)cc(C)n2)C1 (stereo not given),n,x,x,x,x
O=C(Nc1nc2ccc(S(=O)(=O)N3CCCCC3)cc2s1)c1ccncc1,n,n,n,84.5,86.2
COc1ccc(S(=O)(=O)n2nc(OC(=O)c3ccc(C)cc3)cc2N)cc1,x,n,n,81,n
O=C(CCCCCN1C(=O)c2ccccc2C1=O)Nc1ccc(S(=O)(=O)N2CCCCC2)cc1,n,n,n,83.4,n
Cc1ccc(C2(C(F)(F)F)NC(=O)N3CCCN=C3S2)cc1 (stereo not given),x,n,n,n,76.2
CC(C)C(=O)Nc1nc(-c2ccccc2)ns1,n,x,x,x,x
O=[N+]([O-])c1cc(S(=O)(=O)Nc2cccc(C(F)(F)F)c2)ccc1-n1nnc2ccccc21,n,n,n,97.9,93.3
O=C1C(=O)N(Cc2cccnc2)C(c2ccccn2)/C1=C(/O)c1ccccc1 (stereo not given),n,n,n,76.3,n
Cc1ccc(NC(=O)c2ccc(F)c(S(=O)(=O)N3CCOCC3)c2)cc1F,n,n,n,n,n
SMILES,EphB4 antag,CYP2C9 act,CYP2C19 activ,CYP2C9 inhib,CYP2C19 inhib
O=C(c1cc2nc(-c3ccc(F)cc3)cc(C(F)(F)F)n2n1)N1CCOCC1,n,n,n,n,n
COc1ccc(NC(=O)c2oc3ccc(S(=O)(=O)N4CCC5(CC4)OCCO5)cc3c2C)cc1,x,n,n,n,n
N#Cc1nc(Cc2cccc3ccccc23)oc1NCCN1CCOCC1,n,n,n,n,n
CCN(CCNC(=O)Cn1c(=O)sc2ccccc21)c1ccccc1,x,n,n,n,68.1
CC(=O)Nc1ccc(S(=O)(=O)N(CC(=O)O)Cc2ccccc2)cc1,n,n,n,n,n
CCN(CC)C(=O)CN1CCN(c2ncccn2)CC1,n,n,n,n,n
CCOc1cc(C)c(Cl)cc1S(=O)(=O)NCc1ccc2c(c1)OCO2,n,n,n,n,99.4
COc1ccc(-n2nc(C(=O)NCc3ccco3)c3ccccc3c2=O)cc1,n,n,n,n,n
Brc1ccc(-c2nnc3c4ccccc4nc(N4CCOCC4)n23)cc1,n,n,n,n,n
O=C(N/N=C/c1ccc(-c2cccc(C(F)(F)F)c2)o1)c1cccc(F)c1,n,n,n,n,n
Cn1nc(-c2ccc(C(=O)Nc3cccc(Cl)c3)cc2)c2ccccc2c1=O,n,n,n,n,50.6
